The structures appear in SMILES notation.

The test system of this assay is Noggin (protein binding on small-molecule microarray). The assay is described as follows: small molecules binding Noggin protein – biochemical, 635/667 nm fluorescence, primary screen (AID 1095).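 Note: score merges 667 nm feature fluorescence with signal to noise over triplicate slides.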 The conditions noted are these: 635 nm fluorescence, higher = more signal.
Compound `C#CCCCON=C1[C@H]2CCn3c(=O)n(C)c(=O)n3[C@H]2[C@H](O)[C@@H]2O[C@H]12` came in with a composite z-score of 1.18.

`CCCCC#C[C@@H]1C=C[C@H](OC(C)=O)[C@@H](COC(C)=O)O1` gave a composite z-score of 0.216.

Turning to `CO[C@@H]1COC(=O)[C@@H](C)COC(=O)[C@@H](C)NC(=O)CC=C[C@@H]1C`, the composite z-score amounted to 1.6.

The compound `Cc1ccc(S(=O)(=O)OC[C@H]2CN3[C@H](c4ccc(Br)cc4)[C@@H](C)CC[C@H]3C(=O)O2)cc1` showed a composite z-score of 1.24.

Compound `COc1ccc(COC(=O)NN=C2C[C@@H](O)[C@@H](O)[C@@H]3[C@@H]4C(=O)N(c5cccc(Oc6ccccc6)c5)C(=O)[C@@H]4CC[C@@H]23)cc1` came in with a composite z-score of -0.516.

`O=C1C2=CC[C@H]3C(=O)N(c4cccc(Oc5ccccc5)c4)C(=O)[C@H]3[C@H]2[C@H](O)[C@@H]2O[C@H]12` returned a composite z-score of 0.744.

On to `CC(CCN1CCCCc2nc(C)c(C)cc21)=NO[C@H](C)c1cn([C@H](CO)Cc2ccccc2)nn1`, for which the composite z-score was found to be 0.196.

The compound `CO[C@@H]1COC(=O)[C@H](CCSC)NC(=O)CC=C[C@@H](C)COC(=O)CCC[C@H]1C` yielded a composite z-score of 1.82.

`CC(CCN1CCCc2nc(C)c(C)cc21)=NO[C@@H](C)c1cc(-c2c(C)cc(C)cc2C)no1` registered a composite z-score of 0.308.

As to `CO[C@@H]1COC(=O)[C@@H](C)NC(=O)CC=C[C@@H](C)[C@H](NS(=O)(=O)c2ccc(C)cc2)COC(=O)[C@H](C)NC(=O)CC=C[C@H]1C`, the composite z-score worked out at 0.879.

The compound `CCN1C(=O)[C@H]2[C@H]3[C@H](O)[C@H](O)CC(=NOC[C@H]4O[C@H](c5ccccc5)C=C[C@@H]4Oc4ccc(OC)cc4)[C@@H]3CC[C@H]2C1=O` returned a composite z-score of 0.738.

Regarding `CCOC(=O)[C@H](CC(C)C)NC(=O)CCC1CC(OC(=O)NCc2cccc3ccccc23)CC2(CCCC(COC(=O)NCC3CCCCC3)O2)O1` (stereo partly specified), the composite z-score turned out to be 0.895.

Consider `CC(C)CCN1CCc2nc(COc3ccccc3)c3c(c2C1)CO[C@@H](C)C3`, for which the composite z-score was -0.0126.

Regarding `COC(=O)CC=C[C@@H](C)[C@@H](C=NO[C@H](C)c1cn([C@H](CO)Cc2ccccc2)nn1)OC`, the composite z-score stood at 1.37.

The compound `CON=C(C)CCC(=O)OC[C@H]1O[C@H](c2ccccc2)C=C[C@@H]1Oc1ccc(OC)cc1` returned a composite z-score of 0.411.

As for `CCOC(=O)NN=C1C[C@@H](O)[C@@H](O)[C@@H]2[C@@H]3C(=O)N(c4cccc(Oc5ccccc5)c4)C(=O)[C@@H]3CC[C@@H]12`, the composite z-score came out at 0.918.

In the case of `CCN1C(=O)[C@H]2[C@H]3[C@H](O)[C@H](O)CC(=NO[C@@H](C)c4cn([C@H](CO)Cc5ccccc5)nn4)[C@@H]3CC[C@H]2C1=O`, the composite z-score stood at 0.387.

In turn, `COC(=O)CC=C[C@@H](C)[C@@H]1C=C[C@H](O)[C@@H](CO)O1` had a composite z-score of 0.381.

In the case of `C[C@@H](ON=C1[C@H]2CCn3c(=O)n(-c4ccccc4)c(=O)n3[C@H]2[C@H](O)[C@@H]2O[C@H]12)c1cn([C@@H]2COC[C@H]2O)nn1`, the composite z-score was 0.57.

In turn, `CC(CCC(=O)OC[C@H]1O[C@H](C#Cc2ccccc2)C=C[C@@H]1Oc1ccc(C)cc1)=NO[C@H](C)c1cn([C@H](CO)Cc2ccccc2)nn1` had a composite z-score of 0.689.

In the case of `C#CCCCON=C1C[C@@H](O)[C@@H](O)[C@@H]2[C@@H]3C(=O)N(C(C)(C)C)C(=O)[C@@H]3CC[C@H]12`, the composite z-score is -0.532.

With `COc1ccc(COC(=O)NN=C2C[C@@H](O)[C@@H](O)[C@@H]3[C@@H]4C(=O)N(C5CCCCC5)C(=O)[C@@H]4CC[C@H]23)cc1`, the composite z-score is -0.752.

`COC(=O)CC=C[C@H](C)[C@@H](OCc1cccc(Br)c1)[C@@H](C)[C@H](OC)C1CCCCC1` registered a composite z-score of 0.32.

As for `Cc1ccc(S(=O)(=O)N[C@@H]2COC(=O)[C@@H](C)COC(=O)CC=C[C@H]2C)cc1`, the composite z-score turned out to be 0.49.

In turn, `O=C1[C@H]2[C@H]3[C@H](O)[C@H](O)CC(=NO[C@@H]4O[C@H](CO)[C@@H](O)[C@H](O)[C@H]4O)[C@H]3CC[C@H]2C(=O)N1c1cccc(Oc2ccccc2)c1` returned a composite z-score of 0.329.

The compound `CCC1=NOC(CCC2CC(OC(=O)NCc3cccc4c3OCO4)CC3(CCCC(COC(=O)NCCc4ccccc4OC)O3)O2)C1` (stereo unspecified) returned a composite z-score of 0.079.

In the case of `CCOC(=O)[C@H](CC(C)C)NC(=O)CCC1CC(OC(=O)NCc2cccc3ccccc23)CC2(CCCC(COC(=O)NCCOc3ccccc3)O2)O1` (stereo partly specified), the composite z-score was 0.317.

In the case of `O=c1n(Cc2cc3c(cc2Cl)OCO3)c(=O)n2n1CC[C@@H]1C(=NOCc3ccccc3)[C@H]3O[C@H]3[C@@H](O)[C@@H]12`, the composite z-score was 0.498.

In turn, `COC(=O)[C@@H]1CC[C@H](C)[C@@H](c2ccc(C)cc2)N1C(=O)c1ccc(C=NO[C@@H](C)c2cn([C@H](CO)Cc3ccccc3)nn2)cc1` came in with a composite z-score of 1.19.

In turn, `CC(C)=CCCC(C)=CCON=C1C[C@@H](O)[C@@H](O)[C@@H]2[C@@H]3C(=O)N(Cc4ccccc4)C(=O)[C@@H]3CC[C@H]12` registered a composite z-score of 0.608.

Compound `CC(C)C[C@H](NC(=O)CCC1CC(OC(=O)NCc2cccc3ccccc23)CC2(CCCC(COC(=O)NCc3ccccc3)O2)O1)C(=O)NCC(c1ccccc1)c1ccccc1` (stereo partly specified) gave a composite z-score of 1.64.

For `CC(C)CON=C1C[C@@H](O)[C@@H](O)[C@@H]2[C@@H]3C(=O)N(C4CCCCC4)C(=O)[C@@H]3CC[C@@H]12`, the composite z-score was 0.0295.

Consider `C[C@@H](c1ccccc1)N1C(=O)[C@H]2[C@H]3[C@H](O)[C@H](O)CC(=NO[C@@H]4O[C@H](CO)[C@@H](O)[C@H](O)[C@H]4O)[C@H]3CC[C@H]2C1=O`, for which the composite z-score is 0.587.

With `COC(=O)[C@@H]1CC[C@H](C)[C@@H](c2ccc(C)cc2)N1C(=O)c1ccc(C=NOC[C@@H](C)[C@H](OCc2ccccc2)C(C)C)cc1`, the composite z-score turned out to be 0.573.

`C[C@@H](c1ccccc1)N1C(=O)[C@H]2[C@H]3[C@H](O)[C@H](O)CC(=NOCc4ccccc4)[C@H]3CC[C@H]2C1=O` registered a composite z-score of 0.374.

`COC(=O)CC=C[C@@H](C)[C@@H](C=NOCC[C@@H]1C=C[C@H](OC(C)=O)[C@@H](COC(C)=O)O1)OC` yielded a composite z-score of 0.405.
